# The supplement of paper PMC8728848
# Shown is part of a subset that was picked to be rich in the strongest signals.
# B1: Gal 3C (Homo sapiens), P17931 (protein)
# chain: YGAPAGPLIVPYNLPLPGGVVPRMLITILGTVKPNANRIALDFQRGNDVAFHFNPRFNENNRRVIVCNTKLDNNWGREERQSVFPFESGKPFKIQVLVEPDHFKVAVNDAHLLQYNHRVKKLNEISKLGISGDIDLTSASYTMI
# Key:
# Experiment in all cases: glycan array binding signal (z-score within array); higher = stronger binding
# Conditions in all cases: glycan notation: IUPAC condensed, linker removed
# [1] = molecular target: Gal(b1-4)GlcNAc(b1-6)[Gal(b1-4)GlcNAc(b1-3)]GalNAc
# Method in brief: (§1)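 The Consortium for Functional Glycomics database supplied 3228 glycan arrays, of which those lacking an available protein sequence were dropped. The binding signal, a within-array Z-score, was averaged across arrays of the same protein sequence and across linkers. Negative scores can be read as non-binding.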
# Gal3S(b1-3)GalNAc = molecular target: Gal3S(b1-3)GalNAc
# Method in brief: as §1
# Gal3S4S(b1-4)GlcNAc = molecular target: Gal3S4S(b1-4)GlcNAc
# Method in brief: as §1
# Gal3S6S(b1-4)GlcNAc = molecular target: Gal3S6S(b1-4)GlcNAc
# Method in brief: as §1
# [2] = molecular target: GalNAc(b1-4)GlcNAc(b1-2)Man
# Method in brief: as §1
# [3] = molecular target: GlcNAc(a1-4)Gal(b1-4)GlcNAc(b1-3)Gal(b1-4)GlcNAc
# Method in brief: as §1
# [4] = molecular target: GlcNAc(b1-2)Man(a1-3)[GlcNAc(b1-2)Man(a1-6)]Man(b1-4)GlcNAc(b1-4)GlcNAc
# Method in brief: as §1
# [5] = molecular target: GlcNAc(b1-2)Man(a1-3)[GlcNAc(b1-2)Man(a1-6)]Man(b1-4)GlcNAc(b1-4)[Fuc(a1-6)]GlcNAc
# Method in brief: as §1
# [6] = molecular target: GlcNAc(b1-3)Gal(b1-4)GlcNAc(b1-3)Gal(b1-4)GlcNAc(b1-3)Gal(b1-4)GlcNAc(b1-3)Gal(b1-4)GlcNAc(b1-2)Man(a1-3)[GlcNAc(b1-3)Gal(b1-4)GlcNAc(b1-3)Gal(b1-4)GlcNAc(b1-3)Gal(b1-4)GlcNAc(b1-3)Gal(b1-4)GlcNAc(b1-2)Man(a1-6)]Man(b1-4)GlcNAc(b1-4)GlcNAc
# Method in brief: as §1
# [7] = molecular target: GlcNAc(b1-3)Gal(b1-4)GlcNAc(b1-3)Gal(b1-4)GlcNAc(b1-3)Gal(b1-4)GlcNAc(b1-3)Gal(b1-4)GlcNAc(b1-2)Man(a1-3)[GlcNAc(b1-3)Gal(b1-4)GlcNAc(b1-3)Gal(b1-4)GlcNAc(b1-3)Gal(b1-4)GlcNAc(b1-3)Gal(b1-4)GlcNAc(b1-2)Man(a1-6)]Man(b1-4)GlcNAc(b1-4)[Fuc(a1-6)]GlcNAc
# Method in brief: as §1
# [8] = molecular target: GlcNAc(b1-3)Gal(b1-4)GlcNAc(b1-3)GalNAc
# Method in brief: as §1
# [9] = molecular target: GlcNAc(b1-3)[GlcNAc(b1-6)]GalNAc
# Method in brief: as §1
# GlcNAc(b1-6)GalNAc = molecular target: GlcNAc(b1-6)GalNAc
# Method in brief: as §1
# Kdn(a2-3)Gal(b1-4)Glc = molecular target: Kdn(a2-3)Gal(b1-4)Glc
# Method in brief: as §1
# [10] = molecular target: Man(a1-2)Man(a1-3)[Man(a1-6)]Man(a1-6)[Man(a1-2)Man(a1-3)]Man(b1-4)GlcNAc(b1-4)GlcNAc
# Method in brief: as §1
# [11] = molecular target: Man(a1-3)[Man(a1-6)]Man(b1-4)GlcNAc(b1-4)GlcNAc
# Method in brief: as §1
# [12] = molecular target: Neu5Ac(a2-3)Gal(b1-4)[Fuc(a1-3)]GlcNAc(b1-3)Gal(b1-4)GlcNAc
# Method in brief: as §1
# [13] = molecular target: Neu5Ac(a2-3)Gal6S(b1-4)[Fuc(a1-3)]GlcNAc
# Method in brief: as §1
# [14] = molecular target: Neu5Ac(a2-6)Gal(b1-3)GlcNAc(b1-3)[Gal(b1-4)GlcNAc(b1-6)]Gal(b1-4)Glc
# Method in brief: as §1
# [15] = molecular target: Neu5Ac(a2-8)Neu5Ac(a2-3)Gal(b1-3)GalNAc(b1-4)[Neu5Ac(a2-8)Neu5Ac(a2-3)]Gal(b1-4)Glc
# Method in brief: as §1
# [16] = molecular target: Neu5Ac(a2-8)Neu5Ac(a2-3)Gal(b1-4)GlcNAc
# Method in brief: as §1
# [17] = molecular target: Neu5Gc(a2-3)Gal(b1-4)GlcNAc(b1-3)Gal(b1-4)GlcNAc(b1-2)Man(a1-3)[Neu5Gc(a2-3)Gal(b1-4)GlcNAc(b1-3)Gal(b1-4)GlcNAc(b1-2)Man(a1-6)]Man(b1-4)GlcNAc(b1-4)GlcNAc
# Method in brief: as §1
# [18] = molecular target: Neu5Gc(a2-6)Gal(b1-4)GlcNAc
# Method in brief: as §1
# [19] = molecular target: Neu5Gc(a2-8)Neu5Gc(a2-3)Gal(b1-4)GlcNAc
# Method in brief: as §1
binder,measurement,setting,value
B1,glycan array binding signal (z-score),[1],-0.244
same,glycan array binding signal (z-score),Gal3S(b1-3)GalNAc,-0.289
same,glycan array binding signal (z-score),Gal3S4S(b1-4)GlcNAc,-0.291
same,glycan array binding signal (z-score),Gal3S6S(b1-4)GlcNAc,-0.289
same,glycan array binding signal (z-score),[2],-0.274
same,glycan array binding signal (z-score),[3],-0.2
same,glycan array binding signal (z-score),[4],-0.279
same,glycan array binding signal (z-score),[5],-0.196
same,glycan array binding signal (z-score),[6],4.63
same,glycan array binding signal (z-score),[7],4.02
same,glycan array binding signal (z-score),[8],-0.286
same,glycan array binding signal (z-score),[9],-0.331
same,glycan array binding signal (z-score),GlcNAc(b1-6)GalNAc,-0.322
same,glycan array binding signal (z-score),Kdn(a2-3)Gal(b1-4)Glc,-0.237
same,glycan array binding signal (z-score),[10],-0.298
same,glycan array binding signal (z-score),[11],-0.065
same,glycan array binding signal (z-score),[12],-0.191
same,glycan array binding signal (z-score),[13],-0.327
same,glycan array binding signal (z-score),[14],-0.3
same,glycan array binding signal (z-score),[15],-0.226
same,glycan array binding signal (z-score),[16],-0.266
same,glycan array binding signal (z-score),[17],-0.152
same,glycan array binding signal (z-score),[18],-0.31
same,glycan array binding signal (z-score),[19],-0.336
